# Only some compounds are listed: those with a hit (about 3.2% of all), similar ones and a draw of the others.
# Tau fluor counter – counter-screen for tau fibril formation inhibitors; tau K18 P301L Alexa594 fluorescence, heparin fibrillization; Potency, µM (doses to about 57.7 µM), for inactives: at the highest dose activity change, negative = decrease; 280,000 tested, 0.93% active; also: potency is read from the fitted curve at half-maximal effect; % is scaled to controls: 0 for no effect and ±100 for the full control effect; nearly all actives have a fitted effect of over 55% in size
#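 Human K18 P301L tau (15 uM unlabeled plus 0.24 uM Alexa 594-labeled, final) in 100 mM sodium acetate pH 7 was mixed with compound and 20 uM heparin and incubated 6 hr at 37 C.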
# Tau fibril ThT – inhibitors of human tau fibril formation, thioflavin T binding; 270,000 tested, 2.1% active; Potency, µM (highest dose often 57.4 µM), for inactives: top-dose activity, negative = inhibition, usual class: inhibitors; recombinant tau K18 P301L, heparin-induced fibrillization, ThT fluorescence; AID 1460; also: potency is read from the fitted curve at half-maximal effect; % is scaled to controls: 0 for no effect and ±100 for the full control effect; nearly all actives have a fitted effect of over 55% in size
# Target sequence (P10636 561-689 P618L limits assumed): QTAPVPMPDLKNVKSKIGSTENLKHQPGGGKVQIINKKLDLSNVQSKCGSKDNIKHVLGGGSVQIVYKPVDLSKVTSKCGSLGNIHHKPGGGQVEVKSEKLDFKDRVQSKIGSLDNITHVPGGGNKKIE
#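 ThT emission at 510 nm, taken 1 hr after adding 30 uM dye, quantifies aggregates formed when 20 uM heparin acts on human tau K18 P301L for 6 hr at 37 C.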
# Tau FP inhib – tau fibrillization inhibition (FP) | Potency, µM (titrated, usually from 57.7 µM), for the others: top-dose activity, negative = inhibition, actives largely listed as inhibitors | P10636 | K18 P301L tau heparin fibrillization, Alexa594 FP, 6 h | 280,000 tested, 0.39% active; also: potency is read from the fitted curve at half-maximal effect; % is scaled to controls: 0 for no effect and ±100 for the full control effect; nearly all actives have a fitted effect of over 55% in size
#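 Steps: dispense K18 P301L tau (15 uM plus 0.24 uM Alexa 594 tracer, final) in pH 7 sodium acetate; add compound; add heparin (20 uM final); incubate 6 hr, 37 C; add ThT (30 uM final); after 1 hr ambient, read FP.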
# CBFb RUNX1 block – CBF-beta/RUNX1 interaction disruption. Potency, µM (doses to about 59.8 µM), for the others: top-dose activity, negative = inhibition, usual class: inhibitors. AlphaScreen CBFb-His/RUNX1-biotin binding, biochemical. Q01196+Q13951. AID 1477. 230,000 tested, under 10 active; also: % of control where 0% means no effect
# Target sequence (Q01196 whole entry, looked up): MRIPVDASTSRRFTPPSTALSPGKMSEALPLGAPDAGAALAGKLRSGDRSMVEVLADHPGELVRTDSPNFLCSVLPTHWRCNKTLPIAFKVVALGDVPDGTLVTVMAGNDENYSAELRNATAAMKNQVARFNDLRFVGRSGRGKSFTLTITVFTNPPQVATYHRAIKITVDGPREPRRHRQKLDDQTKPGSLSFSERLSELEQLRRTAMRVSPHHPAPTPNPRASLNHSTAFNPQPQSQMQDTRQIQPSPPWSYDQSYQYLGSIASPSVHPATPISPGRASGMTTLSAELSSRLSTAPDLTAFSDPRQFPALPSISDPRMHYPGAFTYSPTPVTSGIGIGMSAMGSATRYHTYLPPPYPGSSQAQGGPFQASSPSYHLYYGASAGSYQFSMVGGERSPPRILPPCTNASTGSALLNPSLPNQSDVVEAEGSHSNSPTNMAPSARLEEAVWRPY
# Target sequence (Q13951 whole entry, looked up): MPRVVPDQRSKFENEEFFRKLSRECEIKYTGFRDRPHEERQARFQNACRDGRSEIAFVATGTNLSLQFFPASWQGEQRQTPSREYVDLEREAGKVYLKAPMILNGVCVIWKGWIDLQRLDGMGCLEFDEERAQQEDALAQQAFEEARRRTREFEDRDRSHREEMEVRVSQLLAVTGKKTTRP
#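 CBF-beta (His) and RUNX1 (biotin), 30 nM each; 20 min preassociation; + compound, 15 min; + beads 50 ng each (Ni, streptavidin), 90 min; RT; AlphaScreen read.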
# JMJD2E inh – blocks human JMJD2E demethylase activity; JMJD2E catalytic domain, FDH-coupled NADH fluorescence (FDH is formaldehyde dehydrogenase); 230,000 tested, 1.6% active; B2RXH2; Potency, µM (series often up to 57.1 µM), inactives show at the top dose activity change, negative = inhibition, usual class: inhibitors; active = well fitted inhibition curve with a large enough effect, not every such curve was filed as active; inconclusive = small, poorly fitted or top-dose-only effect, or another doubt; inactive = no such curve, though single readings can be large or run the other way;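 also: potency is read from the fitted curve at half-maximal effect; 0% = wells with enzyme and -100% = buffer wells without enzyme; nearly all actives have a fitted effect of over 50% in size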
# LMNA splice mod – changes lamin A minigene splicing in HeLa cells; Potency, µM (titrated, usually from 46.1 µM), without a hit: at the top dose ratio change, negative = inhibition, hits mostly inhibitors; HeLa LMNA splicing GFP/RFP minigene ratio, 48 h; 200,000 tested, 0.01% active; active = well fitted inhibition curve with a large enough effect in the signal ratio, with a control signal flat, not every such curve was filed as active; inconclusive = small, poorly fitted or top-dose-only effect, or effect the other way, or a change in a side signal; the % refers to the signal ratio; also: potency is read from the fitted curve at half-maximal effect; % is scaled to controls: 0 for no effect and ±100 for the full control effect
#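 Read-out is the ratio of GFP to DsRed2 object intensity, acquired by 488 nm laser-scanning cytometry on HeLa lamin A-EGFP minigene reporter cells. Compound incubation 48 hrs at 37 °C in Opti-MEM with 2% FBS; DMSO 0.5% final.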
# The depositor's hits bear a star; u = inconclusive; x = no result shown; ! = not active in a repeat; [ ] = remark or other dose. Unless noted, calls follow the shape of the dose curve; as a rule, active = well fitted curve in the direction sought with a large enough effect; inconclusive = small, poorly fitted or top-dose-only effect, or another doubt; inactive = no such curve, though single readings can be large; an effect the other way counts as inactive or inconclusive.
SMILES,Tau fluor counter,Tau fibril ThT,Tau FP inhib,CBFb RUNX1 block,JMJD2E inh,LMNA splice mod
COc1ccc(/C=C/C(=O)c2ccccc2O)cc1,-13.0%[11.6 µM],u,7.6%[11.6 µM],8.9%[13.1 µM],-2.8%,-1.2%
Cc1ccc(S(=O)(=O)c2nc(C(C)(C)C)oc2N2CCOCC2)cc1,-15.6%,u,39.8µM*,19.2%,u,-7.8%
O=C(Nc1nnc(-c2ccc(F)cc2)s1)Nc1ccccc1F,-4.3%,x,-10.1%,12.2%,1.8%,x
C=CCn1c(SCC(N)=O)nnc1-c1ccccc1O,3.6%,1.1%,4.2%,3.6%,0.0%,u
Cc1cccc(OCCCC(=O)Nc2ccc(N(C)C)cc2)c1,-22.9%,12.6µM*,16.2%,-3.4%,-3.3%,8.1%
Cc1ccc(CCNC(=O)c2ccc3[nH]c(C)c(C)c3c2)cc1,u,u,11.6%,x,x,x
CSC1=NSC2=NC(=O)/C(=C/c3coc4ccccc4c3=O)C(=N)N12,u,17.8µM*,u,-8.0%,u,u
COc1ccc(O)c(C2(O)C(=O)c3ccccc3C2=O)c1,-2.0%,-0.7%,2.9%,2.2%,4.1%,x
N#CC(C#N)=Cc1ccc(NC(=O)c2ccc(Br)cc2)cc1,-24.4%,u,u,7.4%,20µM*,x
Cc1ccccc1-c1noc(-c2ccc(NC3CCCC3)c([N+](=O)[O-])c2)n1,-5.4%,-8.8%,-11.8%,x,x,x
Oc1c(/C=N/c2ncn[nH]2)ccc2ccccc12,-26.8%,28.2µM*,u,4.4%,-24.4%,10.4%
Cc1ccccc1NC(=S)c1nc2ccccc2[nH]1,-14.4%,u,13.7%,x,18.9µM*,u
Cc1ccc(/C=c2\s/c(=C(/C#N)C(=O)N3CCCC3)n(Cc3ccco3)c2=O)s1,u,15.8µM*,-12.2%,u,-4.7%,15.9%
O=[N+]([O-])c1cc(/C=N\Nc2nc(-c3ccccc3)cs2)ccc1O,10µM*[quencher],3.16µM*,u,u,-8.2%,x
CNC(=O)c1c(NC(=O)C(C)C)sc2c1CCC2,-20.1%,x,6.9%,5.0%,-11.7%,x
COc1ccc(NC(=S)Nc2cccc3cnccc23)cc1,-20.8%,u,u,-4.5%,-24.1%,u
Cc1ccc(N2CCN(C(=O)NCc3noc4ccc(C)cc34)CC2)c(C)c1,-25.6%,u,4.8%,x,x,x
Cc1ccc(C)c2c1[nH]c1ccccc12,u,u,0.4%,6.7%,-4.6%,-2.4%
C/C(=N\NC(=O)C12CCC(C)(C(=O)O1)C2(C)C)c1ccccc1O (stereo unspecified),0.8%,-0.4%,3.2%,1.7%,8.91µM*,x
Cc1ccc(NC(=O)CSc2nccn2Cc2ccco2)cc1Cl,u,-16.5%,-8.2%,x,x,u
COc1ccc(-c2cnc(N)nc2-c2ccc(OCc3ccccc3)cc2O)cc1,u,-11.0%,u,u,-24.8%,x
c1ccc2c(NCCN3CCOCC3)nc(-c3ccc4c(c3)OCO4)nc2c1,x,x,x,x,x,-14.0%
Oc1c(C=C2N=c3ccccc3=N2)sc(=S)n1C1CCCC1,1.8%,4.0%,1.3%,-0.8%,1.2%,-15.3%
Nc1c(C(=O)O)ccc2c1C(=O)c1ccccc1C2=O,-28.5%,10µM*,-11.2%,-20.0%,3.1%,u
CCc1cccc(NCc2ccccc2-c2nnc(-c3ccccc3Cl)o2)c1,-21.2%,-7.0%,-6.6%,x,x,x
SMILES,Tau fluor counter,Tau fibril ThT,Tau FP inhib,CBFb RUNX1 block,JMJD2E inh,LMNA splice mod
O=[N+]([O-])c1ccc(NC(=S)NCCc2ccccc2)cc1,12.6µM*[quencher],u,u,-16.7%,9.0%,u
O=C1/C(=C/c2ccco2)SC(=S)N1c1cccnc1,u,15.8µM*,u,x,u,x
COc1cc(NC(=O)c2cnc(N)s2)cc(C(=O)Nc2cccc(C(F)(F)F)c2)c1,-29.3%,-0.2%,u,4.6%,20µM*,x
Cc1[nH]c2ccccc2c1SCCNC(=O)c1ccccc1F,25.1µM*[quencher],u,7.6%,x,x,x
O=C(CN1C(=O)CCc2cc(S(=O)(=O)N3CCCCC3)ccc21)NCc1ccc(Cl)cc1,-15.7%,2.8%,-7.2%,x,x,12.7%[46 µM]
COC(=O)C1=CC(C(=O)c2cccs2)=NN(c2ccc(OC)cc2)C1C(=O)OC (stereo unspecified),u,14.1µM*,-4.1%,x,0.9%,0.7%
CCCOc1ccc(Br)cc1-c1cc(-c2ccc(Cl)cc2)[nH]c1-c1ccncc1,7.94µM*[quencher],-12.7%,u,15.5%,u,x
COc1ccc2c(c1)Sc1ccccc1N2CCN(C)C,-5.2%,-4.8%,2.3%,-4.2%,u,10.1%
COc1ccc(CC(=O)NCC(c2cccs2)S(=O)(=O)c2ccc(C)cc2)cc1 (stereo unspecified),-10.2%,-7.7%,2.1%,x,x,17.4%[46 µM]
COc1cc(C(=O)NCCSc2c(C)[nH]c3ccccc23)cc(OC)c1OC,25.1µM*[quencher],u,-3.3%,x,x,x
CCCOc1ccc(-c2nc(-c3ccc([N+](=O)[O-])cc3)cs2)cc1,u,u,-6.2%,0.7%,5.0%,x
Cc1cc(C)cc(NC(=O)Nc2cc(S(=O)(=O)N(C)C)ccc2C)c1,15.8µM*[quencher],-12.5%,u,6.5%,-7.4%,x
CCN(CC)CCNc1cc(C)nc2c1C(=O)C(=O)C=C2N1CCCCC1,-26.5%,8.91µM*,u,-5.3%,u,x
CC[C@@H](C)[C@@H](O)[C@H](C)C(=O)[C@H](C)/C=C(\C)C[C@H](C)[C@@H]1OC(=O)[C@H]1CC,x,x,x,-6.6%,x,x
O=C(CC1Sc2ncnn2C1=O)Nc1ccc(Br)cc1 (stereo unspecified),-5.2%,u,-6.9%,5.0%,2.24µM*,u
COc1ccc(-c2noc(CN(C)CCC3CCCCO3)n2)cc1 (stereo unspecified),15.9%[2.34 µM],-6.1%,7.9%[2.34 µM],0.2%,-6.8%,x
Brc1ccc(C2Nc3cccc4cccc(c34)N2)o1,u,u,u,x,3.16µM*,0.8%
O=C(Nc1ccc(-c2nc3ccccc3o2)cc1)c1ccc(N2CCOCC2)c([N+](=O)[O-])c1,u,2.82µM*,u,8.3%,3.6%,20.6%

# Source: PubChem BioAssay (National Center for Advancing Translational Sciences (NCATS))
